Measurements from publication PMC5540273 (PLoS ONE, 2017).

Test system: p38-delta
Details: concentration: 1 μM, replicates: in singlicate; n = 1
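Further: KINOMEscan kinase panel screen.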

SMILES | %Inh
O=C(Nc1n[nH]c2nc(-c3ccccc3)c(Cl)cc12)C1CC1 [SB-734909] | 10%
COc1ccc(Nc2nccc(N3CCC(NS(=O)(=O)c4ccc(NC(C)=O)cc4)C3)n2)cc1 (stereo not drawn) [GSK1379729] | 30%
COc1ccc(-c2coc3ccc(-c4nnc(SCc5cccc(C#N)c5)o4)cc23)cc1 | 16%
O=C(Nc1n[nH]c2cc(-c3ccccc3F)ccc12)C1CC1 [SB-733371] | 0%
CCc1ccc(-c2ccc3c(c2)-c2nn(C)cc2S(=O)(=O)N3C)cc1 | 22%
Cc1nnc(-c2ccc3ncn(-c4ccc(S(C)=O)cc4)c3c2)o1 (stereo not drawn) | 1%
COc1cccc(-n2cnc3c(N)ncnc32)c1 [SKF-97416] | 0%
COc1ccc(-n2cnc3c(N)ncnc32)cc1 [SKF-97236] | 0%
COC(=O)c1c(-c2ccccc2)c2cc(Br)ccc2c(=O)n1Cc1ccc(S(C)(=O)=O)cc1 | 38%
Cc1cccc(-c2cc(-c3c[nH]nc3-c3ccccn3)ccn2)c1 [GW679395] | 44%
OCCCNc1nccc(-c2c(-c3cccc(C(F)(F)F)c3)nn3cc(C(F)(F)F)ccc23)n1 [GW630813] | 20%
CCCNC(=O)Nc1ccc(Oc2ncnc3ccn(C)c23)cc1 | 4%
O=C(NCc1cccs1)c1cc(C(=O)c2c(Cl)cccc2Cl)c[nH]1 [GW823670] | 0%
CN1C(=O)C(Nc2ccccc2)=C(c2ccccc2)C1=O [SB-300079] | 0%
COc1cc2nccc(Nc3ccc(OCc4ccc(NC(C)=O)cc4)cc3)c2cc1OC.Cl [GW440135] | 24%
O=C(Nc1ccc2c(c1)OCO2)NC1CCN(c2ccnc(NCc3ccc(F)cc3)n2)CC1 [GSK1379859] | 28%
COc1cc(Nc2nccc(N3CCC(NC(=O)C4COc5ccccc5O4)C3)n2)cc(OC)c1OC (stereo not drawn) [GSK1379761] | 34%
Cl.NS(=O)(=O)c1cccc(Nc2cc(-c3ccc(F)cc3)n[nH]2)c1 [GW824645] | 0%

SMILES | %Inh
FC(F)(F)c1ccc(-c2ncn(CCCN3CCOCC3)c2-c2ccncc2)cc1 [SB-217780] | 42%
CCC(=O)c1c(-c2ccccc2)c2cc(Cl)ccc2c(=O)n1Cc1cc(S(C)(=O)=O)n(CC(N)=O)n1 | 16%
COc1cc(Nc2nccc(N3CCC(NC(=O)C(C)c4ccc(Cl)cc4)C3)n2)cc(OC)c1OC (stereo not drawn) [GSK1379757] | 43%
CCCC(=O)Nc1n[nH]c2ncc(-c3cccc4ccccc34)cc12 [SB-642057] | 26%
Nc1nccc2scc(-c3ccc4c(c3)CCN4C(=O)Cc3ccccc3)c12 [GSK2576924] | 19%
Nc1n[nH]c2nnc(-c3ccccc3)c(-c3ccccc3)c12 [GW554060] | 27%
C[C@@H]1CC[C@H](C(=O)NC2CCCCC2)CN1c1cc(-c2ccc3c(N)n[nH]c3c2)nc(N)n1 [GSK2291363] | 42%
Cn1c(=O)c(F)c(Nc2ccc(I)cc2F)c2c(=O)n(OC[C@H](O)CO)cnc21 | 0%
COc1ccc(-c2cc3c(C)nc(N)nc3n([C@H]3CC[C@H](OCCO)CC3)c2=O)cn1 | 13%
Cc1c(Cn2c(C)nn3c(=O)cc(N4CCO[C@H](C)C4)nc23)cccc1C(F)(F)F [GSK2373690] | 41%
COc1ccc(CNC(=O)NC2CCN(c3ccnc(Nc4ccc(F)cc4)n3)C2)cc1 (stereo not drawn) [GSK1379706] | 38%
CN1C(=O)C(Nc2cc(Cl)c(O)c(Cl)c2)=C(c2ccc(Cl)cc2)C1=O [SB-404321] | 21%
CCS(=O)(=O)c1ccc(OC)c(Nc2ncc(-c3ccc(F)cc3)o2)c1.Cl [GW591947] | 43%
Cc1cc(Nc2nc(-c3cccc(C)n3)nc3ccccc23)ccn1 [GW872411] | 0%
Cc1nn2c(=O)cc(N3CCOCC3)nc2n1Cc1cccc(Cl)c1Cl [GSK2342769] | 17%
O=C(Nc1n[nH]c2nc(-c3ccccc3)c(Br)cc12)C1CC1 [SB-708998] | 0%
COc1cccc(C2=C(Nc3cccc(C(=O)O)c3)C(=O)NC2=O)c1 [SB-390770] | 34%
Cc1ccc(Oc2ccc(Nc3ncnc4cc[nH]c34)cc2C)cn1 | 30%

Test system: T1, p38-gamma
T1 construct: gene MAPK12
Details: concentration: 1 μM, replicates: in singlicate; n = 1

SMILES | %Inh
O=C(Nc1n[nH]c2nc(-c3ccccc3)c(Cl)cc12)C1CC1 [SB-734909] | 27%
COc1ccc(Nc2nccc(N3CCC(NS(=O)(=O)c4ccc(NC(C)=O)cc4)C3)n2)cc1 (stereo not drawn) [GSK1379729] | 17%
COc1ccc(-c2coc3ccc(-c4nnc(SCc5cccc(C#N)c5)o4)cc23)cc1 | 7%
O=C(Nc1n[nH]c2cc(-c3ccccc3F)ccc12)C1CC1 [SB-733371] | 19%
CCc1ccc(-c2ccc3c(c2)-c2nn(C)cc2S(=O)(=O)N3C)cc1 | 9%
Cc1nnc(-c2ccc3ncn(-c4ccc(S(C)=O)cc4)c3c2)o1 (stereo not drawn) | 0%
COc1cccc(-n2cnc3c(N)ncnc32)c1 [SKF-97416] | 52%
COc1ccc(-n2cnc3c(N)ncnc32)cc1 [SKF-97236] | 12%
COC(=O)c1c(-c2ccccc2)c2cc(Br)ccc2c(=O)n1Cc1ccc(S(C)(=O)=O)cc1 | 29%
Cc1cccc(-c2cc(-c3c[nH]nc3-c3ccccn3)ccn2)c1 [GW679395] | 12%
OCCCNc1nccc(-c2c(-c3cccc(C(F)(F)F)c3)nn3cc(C(F)(F)F)ccc23)n1 [GW630813] | 0%
CCCNC(=O)Nc1ccc(Oc2ncnc3ccn(C)c23)cc1 | 3%
O=C(NCc1cccs1)c1cc(C(=O)c2c(Cl)cccc2Cl)c[nH]1 [GW823670] | 0%
CN1C(=O)C(Nc2ccccc2)=C(c2ccccc2)C1=O [SB-300079] | 0%
COc1cc2nccc(Nc3ccc(OCc4ccc(NC(C)=O)cc4)cc3)c2cc1OC.Cl [GW440135] | 0%
O=C(Nc1ccc2c(c1)OCO2)NC1CCN(c2ccnc(NCc3ccc(F)cc3)n2)CC1 [GSK1379859] | 0%
COc1cc(Nc2nccc(N3CCC(NC(=O)C4COc5ccccc5O4)C3)n2)cc(OC)c1OC (stereo not drawn) [GSK1379761] | 39%
Cl.NS(=O)(=O)c1cccc(Nc2cc(-c3ccc(F)cc3)n[nH]2)c1 [GW824645] | 0%

SMILES | %Inh
FC(F)(F)c1ccc(-c2ncn(CCCN3CCOCC3)c2-c2ccncc2)cc1 [SB-217780] | 2%
CCC(=O)c1c(-c2ccccc2)c2cc(Cl)ccc2c(=O)n1Cc1cc(S(C)(=O)=O)n(CC(N)=O)n1 | 7%
COc1cc(Nc2nccc(N3CCC(NC(=O)C(C)c4ccc(Cl)cc4)C3)n2)cc(OC)c1OC (stereo not drawn) [GSK1379757] | 1%
CCCC(=O)Nc1n[nH]c2ncc(-c3cccc4ccccc34)cc12 [SB-642057] | 39%
Nc1nccc2scc(-c3ccc4c(c3)CCN4C(=O)Cc3ccccc3)c12 [GSK2576924] | 5%
Nc1n[nH]c2nnc(-c3ccccc3)c(-c3ccccc3)c12 [GW554060] | 0%
C[C@@H]1CC[C@H](C(=O)NC2CCCCC2)CN1c1cc(-c2ccc3c(N)n[nH]c3c2)nc(N)n1 [GSK2291363] | 45%
Cn1c(=O)c(F)c(Nc2ccc(I)cc2F)c2c(=O)n(OC[C@H](O)CO)cnc21 | 39%
COc1ccc(-c2cc3c(C)nc(N)nc3n([C@H]3CC[C@H](OCCO)CC3)c2=O)cn1 | 0%
Cc1c(Cn2c(C)nn3c(=O)cc(N4CCO[C@H](C)C4)nc23)cccc1C(F)(F)F [GSK2373690] | 0%
COc1ccc(CNC(=O)NC2CCN(c3ccnc(Nc4ccc(F)cc4)n3)C2)cc1 (stereo not drawn) [GSK1379706] | 4%
CN1C(=O)C(Nc2cc(Cl)c(O)c(Cl)c2)=C(c2ccc(Cl)cc2)C1=O [SB-404321] | 23%
CCS(=O)(=O)c1ccc(OC)c(Nc2ncc(-c3ccc(F)cc3)o2)c1.Cl [GW591947] | 6%
Cc1cc(Nc2nc(-c3cccc(C)n3)nc3ccccc23)ccn1 [GW872411] | 0%
Cc1nn2c(=O)cc(N3CCOCC3)nc2n1Cc1cccc(Cl)c1Cl [GSK2342769] | 0%
O=C(Nc1n[nH]c2nc(-c3ccccc3)c(Br)cc12)C1CC1 [SB-708998] | 26%
COc1cccc(C2=C(Nc3cccc(C(=O)O)c3)C(=O)NC2=O)c1 [SB-390770] | 0%
Cc1ccc(Oc2ccc(Nc3ncnc4cc[nH]c34)cc2C)cn1 | 35%
